Source: PubChem BioAssay AID1159580 (chemical genetic matrix, 2015)
The whole screen tested about 5,500 compounds, of which about 2,000 (36%) were called active. Inconclusive results (about 18%) are left out. Cut-off read from the data, not from the text of the source: active = normalized growth mostly below about 0.91 (no sharp cut-off); inconclusive = no clear call, values can overlap the other calls; inactive = mostly above about 0.92. The list shows a part of the results.

Experiment: chemical genetic growth profiling, strain panel (AID 1159580);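 note: tested at 20 µM; growth read once vehicle control cultures reached saturation at 30 °C; 1 = growth at the plate median or of vehicle wells; lower values mean less growth of the strain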
Conditions: growth OD

Measured: normalized growth

CC1(C)C2CC[C@]3(C)C(C(=O)C=C4[C@@H]5C[C@@](C)(C(=O)O)CC[C@]5(C)CC[C@]43C)[C@@]2(C)CC[C@@H]1OC(=O)CCC(=O)O (stereo partly drawn)
inactive: S. cerevisiae deletion strains, locus YKL009W, strain mrt4, stronger effect = lower value 0.975 | S. cerevisiae deletion strains, locus YKL068W, stronger effect = lower value 0.986 | S. cerevisiae deletion strains, locus YKL085W, strain MDH1 (second series), stronger effect = lower value 0.984 | S. cerevisiae deletion strains, locus YKL085W, strain MDH1, stronger effect = lower value 0.984 | S. cerevisiae deletion strains, locus YKL160W, strain elf1, stronger effect = lower value 0.938 | S. cerevisiae deletion strains, locus YKL190W, strain CNB1, stronger effect = lower value 0.991 | S. cerevisiae deletion strains, locus YKR001C, strain vps1, stronger effect = lower value 0.999 | S. cerevisiae deletion strains, locus YKR026C, strain gcn3, stronger effect = lower value 0.987 | S. cerevisiae deletion strains, locus YKR091W, strain srl3, stronger effect = lower value 0.989 | S. cerevisiae deletion strains, locus YLL001W, strain dnm1, stronger effect = lower value 1 | S. cerevisiae deletion strains, locus YLL026W, stronger effect = lower value 0.977 | S. cerevisiae deletion strains, locus YLL041C, strain sdh2, stronger effect = lower value 0.982 | S. cerevisiae deletion strains, locus YLR027C, strain aat2, stronger effect = lower value 1 | S. cerevisiae deletion strains, locus YLR039C, strain RIC1, stronger effect = lower value 0.944 | S. cerevisiae deletion strains, locus YLR058C, strain SHM2, stronger effect = lower value 0.986 | S. cerevisiae deletion strains, locus YLR102C, strain apc9, stronger effect = lower value 0.996 | S. cerevisiae deletion strains, locus YLR221C, strain rsa3, stronger effect = lower value 1 | S. cerevisiae deletion strains, locus YLR258W, strain gsy2, stronger effect = lower value 0.98 | S. cerevisiae deletion strains, locus YLR262C, strain YPT6 (second series), stronger effect = lower value 0.962 | S. cerevisiae deletion strains, locus YLR262C, strain YPT6, stronger effect = lower value 0.91 | S. cerevisiae deletion strains, locus YLR268W, strain sec22, stronger effect = lower value 0.998 | S. cerevisiae deletion strains, locus YLR320W, strain mms22, stronger effect = lower value 0.999 | S. cerevisiae deletion strains, locus YLR330W, strain CHS5, stronger effect = lower value 0.992 | S. cerevisiae deletion strains, locus YLR342W, strain FKS1 (second series), stronger effect = lower value 0.995 | S. cerevisiae deletion strains, locus YLR342W, strain FKS1, stronger effect = lower value 0.985 | S. cerevisiae deletion strains, locus YLR357W, strain rsc2, stronger effect = lower value 0.967 | S. cerevisiae deletion strains, locus YLR370C, strain arc18, stronger effect = lower value 0.967 | S. cerevisiae deletion strains, locus YLR371W, strain rom2, stronger effect = lower value 1 | S. cerevisiae deletion strains, locus YLR384C, strain iki3, stronger effect = lower value 0.983 | S. cerevisiae deletion strains, locus YLR418C, strain cdc73, stronger effect = lower value 0.968 | S. cerevisiae deletion strains, locus YML016C, strain PPZ1, stronger effect = lower value 1 | S. cerevisiae deletion strains, locus YML032C, strain rad52, stronger effect = lower value 0.994 | S. cerevisiae deletion strains, locus YML120C, strain ndi1, stronger effect = lower value 0.997 | S. cerevisiae deletion strains, locus YML124C, strain tub3, stronger effect = lower value 1 | S. cerevisiae deletion strains, locus YMR058W, strain fet3, stronger effect = lower value 1.04 | S. cerevisiae deletion strains, locus YMR078C, strain ctf18, stronger effect = lower value 0.976 | S. cerevisiae deletion strains, locus YMR125W, strain sto1, stronger effect = lower value 0.975 | S. cerevisiae deletion strains, locus YMR129W, stronger effect = lower value 0.99 | S. cerevisiae deletion strains, locus YMR205C, strain PFK2, stronger effect = lower value 0.97 | S. cerevisiae deletion strains, locus YMR223W, strain ubp8, stronger effect = lower value 0.973 | S. cerevisiae deletion strains, locus YMR231W, strain pep5, stronger effect = lower value 0.978 | S. cerevisiae deletion strains, locus YMR263W, strain SAP30, stronger effect = lower value 1 | S. cerevisiae deletion strains, locus YMR307W, strain GAS1, stronger effect = lower value 1.01 | S. cerevisiae deletion strains, locus YNL067W, strain RPL9B, stronger effect = lower value 1.02 | S. cerevisiae deletion strains, locus YNL071W, strain lat1, stronger effect = lower value 0.994 | S. cerevisiae deletion strains, locus YNL183C, strain NPR1, stronger effect = lower value 0.991 | S. cerevisiae deletion strains, locus YNL209W, strain ssb2, stronger effect = lower value 0.967 | S. cerevisiae deletion strains, locus YNL233W, strain BNI4, stronger effect = lower value 1.03 | S. cerevisiae deletion strains, locus YNL248C, strain rpa49, stronger effect = lower value 0.909 | S. cerevisiae deletion strains, locus YNL250W, strain rad50, stronger effect = lower value 0.949 | S. cerevisiae deletion strains, locus YNL271C, strain bni1, stronger effect = lower value 0.983 | S. cerevisiae deletion strains, locus YNL298W, strain CLA4, stronger effect = lower value 0.997 | S. cerevisiae deletion strains, locus YNL307C, strain MCK1, stronger effect = lower value 0.992 | S. cerevisiae deletion strains, locus YNL322C, strain KRE1 (second series), stronger effect = lower value 0.979 | S. cerevisiae deletion strains, locus YNL322C, strain KRE1, stronger effect = lower value 0.99 | S. cerevisiae deletion strains, locus YNR049C, strain mso1, stronger effect = lower value 0.983 | S. cerevisiae deletion strains, locus YNR052C, strain pop2, stronger effect = lower value 0.975 | S. cerevisiae deletion strains, locus YOL006C, strain TOP1, stronger effect = lower value 1.04 | S. cerevisiae deletion strains, locus YOL012C, strain htz1 1.07 | S. cerevisiae deletion strains, locus YOL147C, strain pex11, stronger effect = lower value 0.989 | S. cerevisiae deletion strains, locus YOR001W, strain rrp6, stronger effect = lower value 1.03 | S. cerevisiae deletion strains, locus YOR061W, strain CKA2, stronger effect = lower value 0.991 | S. cerevisiae deletion strains, locus YOR069W, strain VPS5, stronger effect = lower value 0.982 | S. cerevisiae deletion strains, locus YOR070C, strain gyp1, stronger effect = lower value 0.986 | S. cerevisiae deletion strains, locus YOR080W, strain dia2, stronger effect = lower value 1.01 | S. cerevisiae deletion strains, locus YOR083W, strain WHI5, stronger effect = lower value 0.891 | S. cerevisiae deletion strains, locus YOR106W, strain vam3, stronger effect = lower value 0.896 | S. cerevisiae deletion strains, locus YOR136W, strain idh2, stronger effect = lower value 0.998 | S. cerevisiae deletion strains, locus YOR144C, strain elg1, stronger effect = lower value 1 | S. cerevisiae deletion strains, locus YOR184W, strain ser1, stronger effect = lower value 0.96 | S. cerevisiae deletion strains, locus YOR231W, strain MKK1, stronger effect = lower value 1.06 | S. cerevisiae deletion strains, locus YOR265W, strain rbl2, stronger effect = lower value 0.974 | S. cerevisiae deletion strains, locus YOR270C, strain vph1, stronger effect = lower value 0.867 | S. cerevisiae deletion strains, locus YOR290C, strain snf2, stronger effect = lower value 0.96 | S. cerevisiae deletion strains, locus YOR316C, strain cot1, stronger effect = lower value 0.992 | S. cerevisiae deletion strains, locus YPL051W, strain arl3, stronger effect = lower value 0.966 | S. cerevisiae deletion strains, locus YPL055C, strain LGE1, stronger effect = lower value 1.08 | S. cerevisiae deletion strains, locus YPL078C, strain atp4, stronger effect = lower value 0.962 | S. cerevisiae deletion strains, locus YPL106C, strain sse1, stronger effect = lower value 0.986 | S. cerevisiae deletion strains, locus YPL240C, strain hsp82, stronger effect = lower value 0.978 | S. cerevisiae deletion strains, locus YPL241C, strain CIN2, stronger effect = lower value 0.992 | S. cerevisiae deletion strains, locus YPL256C, strain CLN2, stronger effect = lower value 1.05 | S. cerevisiae deletion strains, locus YPR119W, strain clb2, stronger effect = lower value 0.992 | S. cerevisiae deletion strains, locus YPR141C, strain kar3, stronger effect = lower value 0.999 | S. cerevisiae deletion strains, locus YPR163C, strain tif3, stronger effect = lower value 0.983 | S. cerevisiae deletion strains, locus YPR167C, strain met16, stronger effect = lower value 0.99 | S. cerevisiae deletion strains, strain wtn01, stronger effect = lower value 0.976 | S. cerevisiae strains, strain wild type, stronger effect = lower value 0.991
